hcDAF12 agonist: H. contortus DAF-12 activation, primary screen. AID 652067. activation, % at 6.8 µM. 370,000 compounds, 1.4% hits. HEK293 hcDAF-12 lit1-tk-luc reporter, luminescence; 0% DMSO, 100% Δ7-dafachronic acid;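 active means activation above the mean of all tested compounds plus 3 SD, cut at about 5.5% in these data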;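 further: 100% = response to 3 µM Δ7-dafachronic acid high control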
Rev-erbA mod: modulators of human Rev-erb alpha DNA binding | P20393 | Rev-erbα–FITC-DNA binding, fluorescence polarization, 90 min | activity, % at 10 µM | 370,000 compounds, 0.79% hits | AID 1259318;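 active means activity above about 14%, limit read from the data; passing the limit was not always enough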;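 further: 0% = DMSO wells with 35 nM protein and 100% = DMSO wells with 750 nM protein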
Target sequence (P20393 whole entry, looked up): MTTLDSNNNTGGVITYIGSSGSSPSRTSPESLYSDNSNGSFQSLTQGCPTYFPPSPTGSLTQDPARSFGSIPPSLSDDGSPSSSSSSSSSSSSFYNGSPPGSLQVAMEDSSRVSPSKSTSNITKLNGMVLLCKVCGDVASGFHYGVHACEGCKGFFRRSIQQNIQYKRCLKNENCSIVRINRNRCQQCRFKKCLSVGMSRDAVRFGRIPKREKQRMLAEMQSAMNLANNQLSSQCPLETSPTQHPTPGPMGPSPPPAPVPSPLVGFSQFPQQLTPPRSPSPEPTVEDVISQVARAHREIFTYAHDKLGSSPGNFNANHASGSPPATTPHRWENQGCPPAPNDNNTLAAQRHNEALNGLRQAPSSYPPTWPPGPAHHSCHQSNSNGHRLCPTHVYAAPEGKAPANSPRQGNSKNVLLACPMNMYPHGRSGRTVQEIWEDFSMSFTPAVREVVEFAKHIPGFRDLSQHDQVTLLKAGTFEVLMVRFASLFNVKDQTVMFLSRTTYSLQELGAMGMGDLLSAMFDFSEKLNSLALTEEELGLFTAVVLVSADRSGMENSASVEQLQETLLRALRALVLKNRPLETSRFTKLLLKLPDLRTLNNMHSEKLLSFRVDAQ
DAX1 inh-1: inhibitors of DAX1 repression of SF-1 activated StAR promoter; inhibition, % at 6.8 µM; AID 652010; HEK293T StAR-luciferase reporter, SF-1/DAX-1 repression relief; 370,000 compounds, 1.1% hits;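 active means inhibition above the mean over all tested compounds plus 3 SD, cut at about 3.6% in these data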;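 further: 0% = DAX-1 cells with DMSO and 100% = cells lacking DAX-1 with DMSO; higher inhibition means more luminescence from relief of DAX-1 repression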
hgDAF12 agonist: hgDAF-12 agonism, primary luciferase screen; HEK293 GAL4-hgDAF12 UAS-luciferase reporter, agonist luminescence; normalized to butyrate control; activation, % at 6.8 µM; 370,000 compounds, 1.8% hits; AID 687014;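 active means activation above a cutoff set at the mean of all screened compounds plus 3 SD, cut at about 10% in these data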;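 further: 0% = DMSO wells and 100% = sodium butyrate wells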
DAX1 inh-2: inhibitors of human orphan nuclear receptor DAX1 (NR0B1); AID 504766; P51843; inhibition, % at 6.75 µM; HEK293 Gal4-DAX1 luciferase reporter, luminescence; 340,000 compounds, 0.99% hits;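 active means inhibition above the mean over all tested compounds plus 3 SD, cut at about 4.2% in these data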;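 further: 0% = DAX1-transfected cells with DMSO and 100% = empty-vector control cells with DMSO; inhibition shows as a rise in luminescence from relieved DAX1 repression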
ssDAF12 agonist: S. stercoralis DAF-12 activation, primary screen; 370,000 compounds, 1% hits; activation, % at 6.8 µM; HEK293 ssDAF-12/GRIP1 lit1-tk-luc reporter, luminescence; % of 3 µM dafachronic acid response;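 active means activation above the mean over all tested compounds plus 3 SD, cut at about 0.9% in these data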;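 further: 0% = DMSO-only wells and 100% = 3 µM delta7-dafachronic acid wells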
* marks the source's active call; other numbers are inactive results; nt = no result shown. In the library only some 4.8% were active in any assay of this set; here they are far more common.

SMILES | hcDAF12 agonist | Rev-erbA mod | DAX1 inh-1 | hgDAF12 agonist | DAX1 inh-2 | ssDAF12 agonist
CC(=O)Nc1ccc(-c2csc(Nc3cc(C)ccn3)n2)cc1 | -4 | -1 | -3 | 2 | -1 | -3
CC(C)[C@H](NC(=O)N1c2ccccc2NC(=O)[C@@H]1C(C)C)C(=O)N[C@@H](Cc1ccccc1)C(=O)O | -1 | -4 | 0 | 2 | 1 | 0
Cc1nc(NC(=O)/C=C/c2ccccc2)sc1C(=O)N(C)C | 4 | -2 | 1 | 10* | 0 | -1
CN1CCN(c2ccc(NC(=O)CSc3ccccc3)cc2F)CC1 | 4 | 0 | 3 | 11* | 5.3* | 0
COC(=O)[C@]12C[C@H](CC(=O)NCCC(C)C)C(=O)N(Cc3ccc(Cl)cc3Cl)C1=C[C@H](C1CCCC1)O[C@@H]2C | -3 | -2 | -1 | 0 | nt | -1
COC(=O)CSc1nc(C)c2c(n1)CCCC2 | -1 | 0 | 1 | 0 | 4.6* | -1
c1ccc(CNc2cncnc2)cc1 | 1 | 2 | 0 | -2 | 0 | 1.1*
Cc1cccc(OCc2nc(-c3nonc3N)no2)c1C | 2 | 10 | 2 | 11* | 1 | -1
Cc1n[nH]c2ccccc2c1=O | 2 | 0 | 1 | 1 | 1 | 0
CCn1c(C)nc2cc(C(=O)NN=Cc3ccccc3OC(F)F)ccc21 | 1 | 5 | 3 | 4 | 1 | -1
C[N+]1(C)CCN(CC(O)(c2ccccc2)C2CCCCC2)CC1 (stereo not given) | nt | 3 | nt | nt | nt | nt
O=C(NC1CCN(Cc2ccccc2)CC1)C1CCCN(c2nnc(-n3cccc3)s2)C1 (stereo not given) | 3 | 2 | 2 | 11* | 0 | 0
O=C(C[n+]1cc(-c2ccc(Cl)cc2)n2c1CCC2)Nc1nc(-c2ccccc2)cs1 | 0 | -7 | 0 | 5 | 4.8* | 0
O=C(NCc1ccco1)C(Cc1ccccc1)N1C(=O)c2ccccc2C1=O (stereo not given) | 6.3* | -3 | -1 | 3 | 1 | 0
C=CCN1[C@@H](Cc2ccccc2)COc2cccc(N3CCCC3)c2S1(=O)=O | 0 | 1 | -1 | 4 | nt | -1
CCOC(=O)CC(=O)CSc1nc2cc(C)ccc2cc1C | 6.4* | -3 | 0 | -1 | 1 | 0
N[C@@H](CSCC(=O)O)C(=O)O | nt | 3 | nt | nt | nt | nt
O=C(N1CCC(Cc2ccccc2)CC1)n1ncc(C(O)(c2ccccc2)c2ccccc2)n1 | -4 | -1 | nt | -10 | nt | -2
CCc1c(C)c2ccc(OCC(=O)NCC3CCC(C(=O)O)CC3)c(C)c2oc1=O (stereo not given) | 0 | -4 | 0 | 11* | 2 | -1
CCC(C(=O)Nc1ccccc1N1CCCC1)c1cccc(OC)c1 (stereo not given) | -3 | 7 | -1 | -1 | nt | 0
CC1CCc2sc(C(=O)NC3CCCCC3)cc2C1 (stereo not given) | 3 | 0 | 2 | 12* | 4 | -1
OC(c1ccc(F)cc1)c1ncc(-c2ccc3ccccc3c2)[nH]1 (stereo not given) | 3 | 3 | 1 | 11* | nt | -1
O=C(NCCc1ccccc1)c1cnc2sccn2c1=O | 3 | -2 | 3 | 11* | 2 | 0
O=C(N/N=C/c1cccnc1)c1ccc2c(c1)OCCO2 | 2 | -1 | 1 | 11* | 1 | -1
Cc1cc(NC(=O)Cc2ccccc2)no1 | 2 | 0 | 0 | 0 | -1 | -1
SMILES | hcDAF12 agonist | Rev-erbA mod | DAX1 inh-1 | hgDAF12 agonist | DAX1 inh-2 | ssDAF12 agonist
CC1(NC(=S)Nc2ccc3ccccc3c2)CCS(=O)(=O)C1 (stereo not given) | 5 | -1 | 1 | 1 | -1 | 0
COc1ccc(Nc2nnc(SCC(=O)NC3CCS(=O)(=O)C3)s2)cc1 (stereo not given) | 2 | 10 | 3.6* | 2 | 1 | 0
COC(=O)[C@H]1Cc2c([nH]c3ccccc23)[C@H](c2ccccc2)N1 | 6.4* | -2 | 0 | 0 | 1 | 0
Nc1ccc(O)c2c1C(=O)c1ccccc1C2=O | 1 | -37 | 1 | 3 | 4.4* | -1
COc1ccc(-c2csc(NC(=O)CN3C(=O)C4CCCCC4C3=O)n2)c(OC)c1 (stereo not given) | -3 | -7 | -1 | -1 | 1 | -2
FC(F)(F)c1ccccc1Cc1c(-c2ccc(Cl)cc2)nc2c3ccccc3ccn12 | 5 | -2 | 1 | 1 | nt | 1.8*
COC(=O)[C@]12CCCCC=C1N(Cc1ccc(OC)cc1)C(=O)[C@@H]2CC(=O)NCCCN1CCCC1=O | 0 | -4 | -1 | -1 | nt | -1
O=c1c2c3c(sc2nc(NCCO)n1Cc1ccco1)CCCCC3 | 1 | 0 | 1 | 4 | 0 | 0
COc1cccc(NC(=S)NC(=O)c2cncc(Br)c2)c1 | 1 | -1 | 0 | 4 | 4.5* | -1
C[C@H]1[C@@H](NC(=O)C#Cc2ccccc2)CC[C@@]23CCCN2C(=O)CCC[C@@H]13 | -1 | 1 | nt | -3 | nt | -2
O=C(Nc1cccc(Cl)c1)c1cnccn1 | -1 | 1 | 0 | 3 | 0 | 0
CCn1c(COc2ccccc2)nnc1SCC(=O)Nc1ccc(Oc2ccccc2)cc1 | 0 | 1 | -1 | -1 | nt | -2
CCOC(=O)[C@@]12CCCC=C1N(CCc1ccc(Cl)cc1)C(=O)[C@H]2CC(=O)NCc1cccs1 | -2 | 5 | -1 | -3 | nt | -1
C#CCCN([C@H](C(=O)OC)C(C)C)S(=O)(=O)c1ccccc1Br | -3 | -1 | -1 | 1 | nt | -1
CCOC(=O)Nc1sc2c(c1C(N)=O)CCC(C)C2 (stereo not given) | -1 | 4 | 0 | -2 | -1 | -1
O=C(NNC(=S)Nc1ccccc1)c1cc(Br)ccc1Cl | 6.1* | -6 | 0 | 4 | 0 | 0
Cn1c(CN2CCN(C(=O)c3ccccc3)CC2)nc2cc([N+](=O)[O-])ccc21 | 0 | 0 | 1 | -3 | -2 | 0.9*
O=c1[nH]c(/C=C/c2ccccc2F)nc2ccccc12 | 5 | -10 | 0 | 11* | 0 | 0
CC(C)(C)NC(=O)C1Cc2ccccc2CN1 (stereo not given) | 0 | 5 | 1 | 0 | 7.3* | -1
CC1(C)CC(=O)C([N+](=O)[O-])=C(NCCCC(=O)O)C1 | 1 | 2 | 0 | -1 | 4.5* | -1
COc1ccc(Nc2nc3ccccc3n2C)cc1 | 5 | 4 | 1 | 12* | 6.4* | 0
CN1CC=C(c2ccccc2)N(c2ccc(Cl)cc2)C1=O | -1 | 10 | 0 | 2 | nt | -1
